# Results filed as inconclusive are left out. A call without a number means that no potency is given here. Activity calls are given as the source filed them. Unless noted, calls come from the whole dose curve; as a rule, active = well fitted curve in the direction sought with a large enough effect; inconclusive = small, poorly fitted or top-dose-only effect, or another doubt; inactive = no such curve, though single readings can be large; an effect the other way counts as inactive or inconclusive.
# What was measured:
# [1] = MultiTox-Fluor Cytotoxicity Assay - LYMP1-001 - Live Cells (AID 947); settings: LYMP1-001 lymphoblastoid cells, live-cell protease fluorescence viability; series mostly up to 92.2 µM
# [2] = Cell Viability - LYMP1-002 - Assay at 16 hr (AID 948); settings: LYMP1-002 lymphoblastoid cell viability; series mostly up to 92.2 µM
# Summary of the method: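 LYMP1-002 human lymphoblastoid cells, 2500/well; 5 hr 37 C; cpd 16 hr 37 C; CellTiter-Glo 30 min RT; luminescence (ATP). Concentration-response, Hill-fit AC50. Pos ctrl tetraoctylammonium bromide.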
# [3] = MultiTox-Fluor Cytotoxicity Assay - LYMP1-002 - Live Cells (AID 955); settings: LYMP1-002 lymphoblastoid live-cell protease fluorescence viability; series mostly up to 46.1 µM;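 note: cells exposed to compound for 16 hours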
# Summary of the method: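 Cytotoxicity in the human lymphoblastoid line LYMP1-002 is measured as loss of live-cell protease activity after 16 h treatment in complete culture medium. AC50 is derived from Hill-equation fits of qHTS concentration-response data.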
# [4] = MultiTox-Fluor Cytotoxicity Assay - LYMP1-003 - Dead Cells (AID 961); settings: LYMP1-003 lymphoblastoid cells, dead-cell protease fluorescence; series mostly up to 92.2 µM;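 note: cells exposed to compound for 16 h at 37 °C; nearly all actives have a fitted effect of over 70% in size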; note: potency is the fitted concentration of half-maximal effect
# Summary of the method: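 Acute toxicity is scored as increased dead-cell protease activity in human lymphoblastoid LYMP1-003 cells after 16 h compound exposure in complete culture medium. Activity is normalized to DMSO basal and 15 uM tetraoctylammonium bromide as full response.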
# [5] = MultiTox-Fluor Cytotoxicity Assay - LYMP1-003 - Live Cells (AID 962); settings: LYMP1-003 lymphoblastoid cells, MultiTox-Fluor live-cell protease fluorescence; series mostly up to 92.2 µM;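 note: cells exposed to compound for 16 hours at 37 °C; cytotoxic hits lower the live-cell protease signal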
# Summary of the method: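 Cells plated at 2500 per well and incubated 5 hr; compounds added and incubated 16 hr at 37 C; MultiTox-Fluor reagent added for 60 min at room temperature; fluorescence of liberated AFC measured at 405/510 nm.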
# [6] = Cell Viability - LYMP1-003 - Assay at 24 hr (AID 963); settings: LYMP1-003 lymphoblastoid cell viability; series mostly up to 92.2 µM
# Summary of the method: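 Acute toxicity in LYMP1-003 lymphoblastoid cells: 24 hr compound treatment at 37 C, ATP measured with CellTiter-Glo after 30 min at room temperature. AC50 derived by fitting the Hill equation to qHTS titrations.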
# [7] = Cell Viability - LYMP1-003 - Assay at 40 hr (AID 964); settings: LYMP1-003 lymphoblastoid viability; series mostly up to 92.2 µM; note: nearly all actives have a fitted effect of over 60% in size
# Summary of the method: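 This qHTS cytotoxicity screen treats human lymphoblastoid cells (LYMP1-003) with compounds for 40 hr and quantifies cellular ATP via luciferase luminescence.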
# [8] = Cell Viability - LYMP2-003 (AID 965); settings: LYMP2-003 lymphoblastoid cell viability; series mostly up to 92.2 µM;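 note: cells exposed to compounds for 24 h before reading; nearly all actives have a fitted effect of over 50% in size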
# Summary of the method: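 CellTiter-Glo luminescence (cellular ATP) after 24 h compound exposure at 37 C in complete medium; 2500 cells/well, 5 h settling beforehand. Concentration-response fitted to standard Hill equation for AC50. Tetraoctylammonium bromide served as positive control.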
# [9] = Cell Viability - LYMP2-004 (AID 966); settings: LYMP2-004 lymphoblastoid cell viability, qHTS; series mostly up to 92.2 µM; note: nearly all actives have a fitted effect of over 65% in size
# Summary of the method: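 Acute toxicity is scored as a concentration-dependent drop in intracellular ATP, quantified by luciferase luminescence, in human lymphoblastoid cells exposed to compound for 24 hr. AC50 derives from Hill-equation modelling.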
# [10] = Cell Viability - LYMP2-005 (AID 967); settings: LYMP2-005 lymphoblastoid cell viability; series mostly up to 92.2 µM
# Summary of the method: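 Steps: seed 2500 LYMP2-005 cells/well, incubate 5 h at 37 C, add compound, incubate 24 h at 37 C, add CellTiter-Glo, wait 30 min at RT, read luminescence. Concentration-response data fitted to Hill equation for AC50.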
# [11] = Cell Viability - LYMP2-011 (AID 969); settings: LYMP2-011 lymphoblastoid cells viability; series mostly up to 92.2 µM; note: nearly all actives have a fitted effect of over 60% in size
# Summary of the method: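 Acute toxicity is scored as a concentration-dependent drop in intracellular ATP of a human lymphoblastoid line after 24 hr treatment. Values are AC50s modeled with the Hill equation.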
# [12] = Cell Viability - LYMP2-013 (AID 970); settings: LYMP2-013 lymphoblastoid cells viability; series mostly up to 92.2 µM; note: nearly all actives have a fitted effect of over 55% in size
# Summary of the method: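 Acute toxicity was measured in human lymphoblastoid cells (2500/well) exposed to compound titrations for 24 hr, with ATP luminescence (CellTiter-Glo) as read-out and AC50 fitted by Hill equation.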
# [13] = Cell Viability - LYMP2-015 (AID 971); settings: LYMP2-015 lymphoblastoid cell viability; series mostly up to 92.2 µM; note: nearly all actives have a fitted effect of over 55% in size
# Summary of the method: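 Acute toxicity was scored as a concentration-dependent drop in intracellular ATP in lymphoblastoid cells after 24 hr compound exposure in complete medium. Detection used CellTiter-Glo luciferase luminescence.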
# [14] = Cell Viability - LYMP2-017 (AID 972); settings: LYMP2-017 lymphoblastoid cell viability; series mostly up to 92.2 µM;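 note: cells exposed to compound for 24 hours at 37 °C; nearly all actives have a fitted effect of over 55% in size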
# Summary of the method: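 Steps: plate 2500 lymphoblastoid cells per well; incubate 5 hr at 37 C; add compound across a concentration series and incubate 24 hr at 37 C; add CellTiter-Glo and read luminescence after 30 min at room temperature; fit Hill curves for AC50.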
# [15] = Cell Viability - LYMP2-019 (AID 973); settings: LYMP2-019 lymphoblastoid cell line viability; series mostly up to 92.2 µM; note: nearly all actives have a fitted effect of over 55% in size
# Summary of the method: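 Cells plated at 2500/well and allowed 5 hr at 37 C before compound addition. After 24 hr incubation, CellTiter-Glo reagent was added, plates sat 30 min at room temperature, and luminescence was recorded.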
# [16] = Cell Viability - LYMP2-021 (AID 974); settings: LYMP2-021 lymphoblastoid cells viability; series mostly up to 92.2 µM
# Summary of the method: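 Concentration-response cytotoxicity in a human lymphoblastoid line: 24 hr treatment at 37 C in complete culture medium, tetraoctylammonium bromide as positive control, luminescent ATP quantitation as viability measure.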
# [17] = Cell Viability - LYMP2-023 (AID 975); settings: LYMP2-023 lymphoblastoid cell viability; series mostly up to 92.2 µM
# Summary of the method: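 Concentration-dependent drop in intracellular ATP measures acute cytotoxicity in a human lymphoblastoid line treated for 24 hours in complete culture medium. AC50 values are taken from Hill-equation fits of qHTS data.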
# [18] = Cell Viability - LYMP2-025 (AID 976); settings: LYMP2-025 lymphoblastoid cell viability; series mostly up to 92.2 µM
# Summary of the method: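 In qHTS format, LYMP2-025 lymphoblastoid cells in complete culture medium received compound for 24 hr; ATP-based CellTiter-Glo signal gave viability, with AC50 derived by Hill equation.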
# [19] = molecular target: Pyruvate kinase PKM (Homo sapiens) (UniProt P14618); assay: qHTS Assay for Activators of Human Muscle Pyruvate Kinase (AID 954; active = well fitted curve in the direction sought with a large enough effect, not every such curve was filed as active); settings: purified human muscle pyruvate kinase, luciferase-coupled luminescence, 1 h; series mostly up to 57.5 µM
# Summary of the method: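 Enzyme was run at intermediate activity so both inhibitors and activators could be detected. ATP formed from ADP and PEP by 0.1 nM human PKM2 during a 1 h room-temperature incubation was quantified by coupled luciferase luminescence.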
# [20] = MultiTox-Fluor Cytotoxicity Assay - LYMP1-002 - Dead Cells (AID 960); settings: LYMP1-002 lymphoblastoid cells, dead-cell protease fluorescence; series mostly up to 46.1 µM;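 note: cells exposed to compound for 16 h at 37 °C; nearly all actives have a fitted effect of over 60% in size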
# Summary of the method: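 Acute cytotoxicity in a human lymphoblastoid line is scored as rising dead-cell protease signal after 16 hr exposure at 37 C, measured fluorometrically (485/520).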
# Pyruvate kinase PKM (Homo sapiens), sequence (P14618 whole entry, looked up): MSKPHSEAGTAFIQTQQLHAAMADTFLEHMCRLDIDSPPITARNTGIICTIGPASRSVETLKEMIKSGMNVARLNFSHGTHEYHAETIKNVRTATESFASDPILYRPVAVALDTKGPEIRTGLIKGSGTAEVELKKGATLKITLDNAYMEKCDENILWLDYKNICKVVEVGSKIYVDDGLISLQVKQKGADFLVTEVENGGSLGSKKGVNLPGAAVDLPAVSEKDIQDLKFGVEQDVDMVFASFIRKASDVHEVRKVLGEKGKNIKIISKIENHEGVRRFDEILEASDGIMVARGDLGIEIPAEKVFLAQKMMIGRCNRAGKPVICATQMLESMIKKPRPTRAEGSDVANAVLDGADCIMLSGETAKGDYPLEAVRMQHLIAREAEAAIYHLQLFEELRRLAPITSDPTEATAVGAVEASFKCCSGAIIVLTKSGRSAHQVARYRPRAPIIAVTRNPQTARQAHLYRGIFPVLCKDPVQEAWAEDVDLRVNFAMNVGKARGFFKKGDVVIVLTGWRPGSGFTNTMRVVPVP
SMILES,outcome [1],outcome [2],outcome [3],Potency [4],outcome [5],outcome [6],outcome [7],outcome [8],outcome [9],outcome [10],outcome [11],outcome [12],outcome [13],outcome [14],outcome [15],outcome [16],outcome [17],outcome [18],outcome [19],outcome [20]
C=C[C@H]1CN2CC[C@H]1C[C@@H]2[C@@H](O)c1ccnc2ccc(OC)cc12,inactive,inactive,inactive,inactive,inactive,inactive,inactive,inactive,inactive,inactive,inactive,inactive,inactive,inactive,inactive,inactive,inactive,inactive,,
CN(C)CCC[C@@]1(c2ccc(F)cc2)OCc2cc(C#N)ccc21,,,,,,,,,,,,,,,,,,,inactive,
C/C=C/c1ccc(O)c(OC)c1,inactive,inactive,inactive,inactive,inactive,inactive,inactive,inactive,inactive,inactive,inactive,inactive,inactive,inactive,inactive,inactive,inactive,inactive,,inactive
COc1ccc(C(Cl)=C(c2ccc(OC)cc2)c2ccc(OC)cc2)cc1,inactive,inactive,inactive,inactive,inactive,inactive,,inactive,inactive,,inactive,inactive,inactive,inactive,inactive,inactive,inactive,inactive,,inactive
Oc1c(Cl)cc(Cl)c(Cl)c1Cc1c(O)c(Cl)cc(Cl)c1Cl,,inactive,,50.1 µM (active),,inactive,,,,,,,,,,,,,,
CC(C)(C)NC[C@H](O)COc1nsnc1N1CCOCC1,,,,,,,,,,,,,,,,,,,inactive,
Oc1ccc(Cl)cc1Cc1cc(Cl)ccc1O,,inactive,inactive,,inactive,inactive,,,,,,,,,,,,,,inactive
CN=C(N)NCCC[C@H](N)C(=O)O,,,,,,,,,,,,,,,,,,,inactive,
COc1ccc(C(=O)c2ccccc2)c(O)c1,inactive,inactive,inactive,inactive,inactive,inactive,inactive,inactive,inactive,inactive,inactive,inactive,inactive,inactive,inactive,inactive,inactive,inactive,,inactive
CCCN(CCC)S(=O)(=O)c1ccc(C(=O)O)cc1,inactive,inactive,inactive,inactive,inactive,inactive,inactive,inactive,inactive,inactive,inactive,inactive,inactive,inactive,inactive,inactive,inactive,inactive,,inactive
NC(N)=NCc1cccc(I)c1,,,,,,,,,,,,,,,,,,,inactive,
CCCCC(CC)COC(=O)c1ccc(N(C)C)cc1 (stereo not given),inactive,inactive,inactive,inactive,inactive,inactive,inactive,inactive,inactive,inactive,inactive,inactive,inactive,inactive,inactive,inactive,inactive,inactive,,
CCOc1ccccc1C(N)=O,inactive,inactive,inactive,inactive,inactive,inactive,inactive,inactive,inactive,inactive,inactive,inactive,inactive,inactive,inactive,inactive,inactive,inactive,,inactive
CN1CCC[C@@H]1CCO[C@](C)(c1ccccc1)c1ccc(Cl)cc1,,,,,,,,,,,,,,,,,,,inactive,
CCOc1ccc(NC(C)=O)cc1,inactive,inactive,inactive,inactive,inactive,inactive,inactive,inactive,inactive,inactive,inactive,inactive,inactive,inactive,inactive,inactive,inactive,inactive,,inactive
O=C(O)c1ccc(S(=O)(=O)N(Cl)Cl)cc1,inactive,inactive,inactive,inactive,inactive,inactive,inactive,inactive,inactive,inactive,inactive,inactive,inactive,inactive,inactive,inactive,inactive,inactive,,inactive
NC(=O)c1ccccc1O,inactive,inactive,inactive,inactive,inactive,inactive,inactive,inactive,inactive,inactive,inactive,inactive,inactive,inactive,inactive,inactive,inactive,inactive,,inactive
NS(=O)(=O)Cc1noc2ccccc12,,,,,,,,,,,,,,,,,,,inactive,
NCCNc1cccc2ccccc12,inactive,inactive,inactive,inactive,inactive,inactive,inactive,inactive,inactive,,inactive,inactive,inactive,inactive,inactive,inactive,inactive,inactive,,inactive
COc1cc([C@H]2Oc3cc([C@H]4Oc5cc(O)cc(O)c5C(=O)[C@@H]4O)ccc3O[C@@H]2CO)ccc1O,inactive,inactive,inactive,inactive,inactive,inactive,inactive,inactive,inactive,inactive,inactive,inactive,inactive,inactive,inactive,inactive,inactive,inactive,,inactive
OC[C@H]1O[C@@H]2O[C@H]3[C@H](O)[C@@H](O)[C@@H](O[C@H]4[C@H](O)[C@@H](O)[C@@H](O[C@H]5[C@H](O)[C@@H](O)[C@@H](O[C@H]6[C@H](O)[C@@H](O)[C@@H](O[C@H]7[C@H](O)[C@@H](O)[C@@H](O[C@H]8[C@H](O)[C@@H](O)[C@@H](O[C@H]1[C@H](O)[C@H]2O)O[C@@H]8CO)O[C@@H]7CO)O[C@@H]6CO)O[C@@H]5CO)O[C@@H]4CO)O[C@@H]3CO,inactive,inactive,inactive,inactive,inactive,inactive,inactive,inactive,inactive,,inactive,inactive,inactive,inactive,inactive,inactive,inactive,inactive,,inactive
